Only some compounds are listed: those with a hit (about 3% of all), similar ones and a draw of the others.
Vif imaging – HIV Vif self-association inhibitors, primary screen, imaging, HEK293T, single point; HEK293T cells, Vif self-association by quenched fluorescence, 24 h; inhibition, % at 7.49 µM; 0.35% of 340,000 active; AID 602346, 2012; in the data active = inhibition above about 50%, passing the limit was not always enough; inconclusive = no clear call, values can overlap the other calls; inactive = below about 31%
PfHsp90 yeast 2 – growth inhibition of PfHsp90-expressing yeast, primary screen, antimalarial PfHsp90 inhibitor project, S. cerevisiae, BacTiter-Glo luminescence, single point, set 2; BacTiter-Glo ATP, 48 h; yeast lacking PDR1 and PDR3 efflux regulators; inhibition, % at 9.4 µM; 0.32% of 310,000 active;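 active = every replicate shows inhibition above about 80%, whatever the replicate mean, limit read from the data; inconclusive = mean inhibition reaches the set limit but some replicate falls short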;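 note: 0% = DMSO neutral controls and 100% = 20 µM radicicol positive controls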
esBAF inh – Bmi1 luciferase reporter increase in mESCs, primary screen, esBAF inhibitor project, mouse ES cells, Bmi1 luciferase knock-in, single point. reporter increase, % at 12.5 µM. 24 h; 100% = twice the neutral-well signal. 2% of 350,000 active; in the data active = activation above about 40%; inconclusive = no clear call, values can overlap the other calls;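 note: 0% = median of the plate's neutral control wells and 100% = double that signal; a rise in the Bmi1 reporter signal indicates esBAF inhibition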
Wnt act – Wnt/beta-catenin pathway activators, primary screen, cell-based, plate reader, single point | Wnt/beta-catenin reporter cell assay, activator | 1.2% of 300,000 active | activation, % at 9.35 µM; in the data active = activation above about 30%, passing the limit was not always enough; inconclusive = no clear call, values can overlap the other calls;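 note: 0% = neutral control wells and 100% = positive control wells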
Glyco luc inh – increase of ERlucT glycosylation luciferase signal, primary screen, N-linked glycosylation inhibitor project, D54 ERlucT cells, luminescence, set 2. AID 588692, 2011. reporter increase, % at 12.5 µM. D54 ERlucT glycosylation luciferase reporter, 24 h; percent of 100 nM tunicamycin response. 0.23% of 360,000 active;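 active = mean luciferase reporter signal, scaled so untreated is 0 and the glycosylation-blocking control 100, at or above a set limit in every replicate; inconclusive = mean reaches the limit but not every replicate does; inactive = mean below the limit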;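 note: luciferase carries N-glycosylation sites so blocking glycosylation raises the light; 0% = median of neutral control wells and 100% = median of 100 nM tunicamycin wells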
MITF act – activators of MITF-driven TRPM1 promoter reporter, primary screen, cell-based, SK-MEL-5, luciferase, single point; SK-MEL-5 TRPM1-promoter luciferase, 24 h; % of positive control, neutral wells = 0; activation, % at 12.5 µM; 0.75% of 300,000 active; AID 588334, 2011;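 active = mean activation of at least 80% with every replicate also reaching 80%; inconclusive = mean reaches 80% but some replicate falls short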;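 note: 0% = neutral control wells and 100% = parthenolide positive control wells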
Starred values were filed as active, the others as inactive; ? = inconclusive; . = no result shown.

SMILES | Vif imaging | PfHsp90 yeast 2 | esBAF inh | Wnt act | Glyco luc inh | MITF act
CSc1nc2c(cnn2-c2ccc(C)c(C)c2)c(=O)[nH]1 | 12.7 | 3.5 | -8.8 | -0.3 | 1.2 | -26.1
CCOc1ccc(Br)cc1C1=NN(C(C)=O)C(c2ccc([N+](=O)[O-])s2)O1 (stereo not drawn) | -12.9 | 107.6* | -4.6 | 3.7 | 35.9* | .
C#CC1(NC(=O)N(C)C)CCCCC1 | 2.3 | -2.5 | . | -2.3 | 0.7 | -6.8
O=C(CCn1cnc2ccccc21)N/N=C/c1ccccc1O | -12.6 | 5.0 | 52.5* | 10.1 | -2.9 | 19.9
COc1ccc(C(=O)Nc2cccc([N+](=O)[O-])c2)cc1Br | 74.5* | -19.7 | 22.5 | -2.4 | -2.9 | .
Cc1ccc(-c2ccc(SCC(=O)NC3CCCCC3)nn2)cc1 | -14.5 | -5.4 | 52.4* | 4.2 | 0.7 | 42.0
CCCN1CCC(=O)N([C@H](CSc2ccccc2)CC(C)C)CC1 | -4.3 | -15.0 | 36.6 | 15.5 | 0.0 | 92.9*
COc1ccc(C(=O)NN=C2CCCC2)cc1 | -2.4 | 19.9 | 45.3* | -0.4 | 5.3 | .
COc1cccc(OCc2cc(C(=O)N(C)Cc3nc(C)cs3)no2)c1 | 1.6 | -7.5 | 77.8* | 27.0 | -1.4 | 73.6
COc1ccc(CCC(=O)Nc2nnc(C)s2)cc1 | 2.6 | . | . | 63.3* | 2.2 | .
COc1cccc(OCCOc2ccccc2[N+](=O)[O-])c1 | -8.2 | 4.0 | . | . | 2.6 | 52.2
Nc1cnc(Nc2ccc(Br)cc2)nc1N | -8.3 | -5.8 | 52.7* | 1.5 | 1.8 | 71.9
Cc1ccc(S(=O)(=O)c2cc3c(=O)n4ccccc4nc3n(CCc3ccccc3)c2=N)cc1 | 3.1 | 9.4 | -3.0 | 12.6 | 69.4* | 32.3
CCOC(=O)N1CCN(S(=O)(=O)c2ccc3c(c2)CC(C)N3C(C)=O)CC1 (stereo not drawn) | -4.6 | 5.3 | 0.2 | -4.0 | 0.5 | 11.4
O=C(c1cc2ccccc2oc1=O)N1CCOCC1 | -3.3 | 5.5 | 49.5* | 35.3* | 1.3 | 63.1
C/C(=N\Nc1ccc([N+](=O)[O-])cc1)c1ccc(O)cc1 | 4.0 | -42.4 | . | 10.9 | -1.5 | 65.3
O=C(C[C@H]1C=C[C@@H](NS(=O)(=O)c2ccccc2F)[C@@H](CO)O1)NCCCN1CCOCC1 | . | . | -9.4 | . | . | .
COc1ccc(NC(=O)c2cccc(F)c2)cc1Cl | 5.8 | -15.9 | 77.2* | . | -1.0 | 59.2
Cc1cc(S(=O)(=O)NCC(C)C)ccc1OCC(=O)NCC1CCCO1 (stereo not drawn) | -3.1 | 17.2 | . | 4.1 | -2.1 | -4.8
O=C(Nc1ccccc1)N1CCC(c2ccccc2)C1 (stereo not drawn) | 9.9 | 0.8 | 21.0 | . | 0.0 | 105.5*
CN(C)C(=O)c1ccc(-c2ccc([C@H]3[C@@H](C#N)N(C(=O)Nc4ccccc4F)[C@H]3CO)cc2)cc1 | . | . | 17.0 | . | . | .
CCN=C1Cn2c(nc3scc(-c4ccccc4)c3c2=O)CN1CC | -7.8 | . | 2.1 | . | -1.6 | .
Cc1c(C(=O)Nc2nnc(C3CC3)s2)oc2c(Cl)cccc12 | -12.8 | . | . | 2.2 | 0.9 | -17.7
CC(=O)Oc1ccc2c(=O)c(-c3ccccc3)coc2c1 | 3.1 | -9.9 | . | 41.1* | 1.3 | 63.4
COc1cc(/C=C2/C(=O)N(C)C(=S)N2C)ccc1OCc1cccc(F)c1 | 19.4 | 17.9 | -3.4 | 0.1 | 34.1* | .
SMILES | Vif imaging | PfHsp90 yeast 2 | esBAF inh | Wnt act | Glyco luc inh | MITF act
COc1ccc(NC(=O)Nc2ccc3c(c2)CC(=O)N([C@@H](C)CO)C[C@H](C)[C@H](CN(C)S(=O)(=O)c2ccc(OC)cc2)O3)cc1 | . | . | 3.7 | . | . | .
C[C@@H]1CN([C@@H](C)CO)C(=O)c2cc(C#CCC3CCCC3)cnc2O[C@@H]1CN(C)C(=O)c1cnccn1 | . | . | -0.8 | . | . | .
COc1ccc(C(=O)COC(=O)c2n[nH]c3ccccc23)c(OC)c1 | 3.8 | 14.3 | . | 19.9 | -3.1 | 95.9*
Cc1ccc2nc(-c3ccc(N)cc3)sc2c1 | 1.7 | 5.0 | . | 16.3 | -18.3 | .
Nc1c(N(CCC2=CCCCC2)C(=O)COc2ccc(F)cc2Cl)c(=O)[nH]c(=O)n1Cc1ccccc1 | 16.5 | . | 3.0 | -21.6 | 55.6* | -96.5
CC1=C/C(=C\c2ccc(Br)o2)C(=O)O1 | 1.7 | 18.8 | . | -4.2 | 3.8 | -5.3
COC(=O)c1ccccc1NS(C)(=O)=O | 7.4 | 3.5 | 4.3 | -2.3 | 3.4 | -6.9
O=C(Nc1ccc(CN2CCOCC2)cc1)c1cccc(F)c1 | 6.2 | -13.9 | 4.0 | . | -2.4 | 88.1*
COc1ccc(Nc2nc3ccccc3n3nnnc23)cc1 | -6.6 | -4.3 | 4.6 | . | -4.0 | -0.4
CC(C)CSc1nc2ccccc2n1CC(N)=O | 6.4 | -4.2 | -2.8 | . | -1.9 | 4.4
CC(=O)c1ccc(NC(=O)Nc2ccccc2)cc1 | -0.2 | 0.8 | 48.1* | . | -12.6 | 43.1
C[C@H]1CN([C@@H](C)CO)C(=O)c2cccc(NC(=O)Nc3ccccc3)c2O[C@H]1CN(C)C(=O)Nc1ccc2c(c1)OCO2 | . | . | 10.2 | . | . | .
C=CCN1C(=O)/C(=C/c2ccc(-c3ccc(F)cc3)o2)SC1=S | 82.3* | -20.6 | 4.5 | 0.4 | -4.9 | 29.1
Cc1cc(C(=O)CN2C(=O)NC(CC(C)C)C2=O)c(C)n1-c1ccccc1F (stereo not drawn) | -0.2 | -4.3 | . | -1.1 | 0.5 | -1.8
Cc1ccccc1OCCn1c(=O)sc2ccccc21 | -0.2 | -21.0 | 63.4* | -1.3 | -5.0 | 14.3
C/C(=N/NC(=O)c1cccs1)c1ccc(NC(=O)COc2ccc(Cl)cc2)cc1 | . | 8.1 | 49.6* | . | 6.3 | -17.9
O=C(Nc1ccccc1Cl)c1cccc(COc2cc(Cl)ccc2Cl)c1 | 7.0 | -7.5 | . | 37.8* | 2.6 | 45.2
S=C(NCCc1ccc(Cl)cc1)NC1CCCC1 | 27.3 | -4.6 | . | 12.5 | 0.2 | 35.1
O=C(C1CC12CCCC2)N1CCC(CO)(Cc2ccccc2Cl)CC1 (stereo not drawn) | 3.2 | 9.9 | . | 56.2* | -2.6 | 5.1
Cc1cccc2cc(CN(Cc3nnnn3C3CCCCC3)C3CCCC3)c3nnnn3c12 | ? | 104.5* | -1.0 | -8.2 | -1.1 | -10.8
NS(=O)(=O)c1ccc(NC(=O)CCCCC(=O)Nc2ccc(S(N)(=O)=O)cc2)cc1 | 8.1 | -22.3 | -4.4 | -4.8 | 1.7 | 11.1
CCN(CC)c1nc(N)c(C#N)c(CC#N)c1C#N | -3.5 | 29.0 | -1.8 | -1.9 | -0.1 | -9.3
COC1=CC(=O)OC(c2cccc(OC)c2)C1 (stereo not drawn) | . | . | . | 1.3 | . | .

Screening results from PubChem BioAssay.
